Here are results for 39 molecules from PubChem BioAssay (Tox21).

The structures appear in SMILES notation. Several values for one entry are separate records, joined by “and”; a condition that tells them apart may be missing. Identical values can stand only once. Results filed as inconclusive are left out. A structure can be active in one record and inactive in another. A number with no mark means an inactive call. Activity calls are given as the source filed them. Calls come from the whole dose curve; as a rule, active = well fitted cell-killing curve with a large enough effect in the repeat runs; inconclusive = weak or mixed curves, or effect the other way; inactive = flat fitted curve, though single readings scatter.
% is set by controls: 0 for no effect and ±100 for the full control effect; potency is the fitted concentration of half-maximal effect.

This assay can be described thus: qHTS RealTime-Glo MT Cell Viability Assay in HEK293 cells - 40 hour (AID 1224874). Note: nearly all actives have a fitted effect of over 50% in size. The conditions noted are these: RealTime-Glo luminescence; max response: active compounds read low. An excerpt: U.S. Tox21 Program National Center for Advancing Translational Sciences [NCATS] NIH Chemical Genomics Center [NCGC] U.S. Environmental Protection Agency [EPA] National Institutes of Environmental Health Sciences [NIEHS] National Toxicology Program [NTP] U.S. Food and Drug Administration [FDA] Tox21 Assay Overview: Measure of cell viability is critical in the cell-base assay. Analysis of cell viability is necessary for the characterization of cell responses to cytotoxic drugs and environmental stress. A RealTime-Glo MT Cell Viability Assay to monitor cell viability in real time of continues cell culture during 40 hours of compound treatment was used to screen Tox21 10K library compounds in Hek293 cells. The RealTime-Glo MT Cell Viability Assay is a nonlytic, homogeneous, bioluminescent method to measure cell viability in real time using a simple, plate-based method. The assay involves adding NanoLuc luciferase and a cell-permeant prosubstrate to cells in culture. Viable cells reduce the proprietary prosubstrate to generate a substrate for NanoLuc luciferase. This substrate diffuses from cells into the surrounding culture medium, where it is rapidly used by the NanoLuc Enzyme to produce a luminescent signal. The signal correlates with the number of viable cells, making the assay well suited for cytotoxicity studies.
Tox21 Assay Protocol Summary: The mixture of Hek293 cell suspension and reagents were dispensed at 600cells/6 ul/well in 1536-well tissue culture treated black solid bottom plates using a Multidrop dispenser. After the assay plates were incubated at a 37 C/5% CO2 incubator for 5 hours, 23 nL of compounds dissolved in DMSO, positive and negative controls was transferred to the assay plate by a pintool work station. The plates were incubated at 37 C for 40 hours. The luminescence intensity were measured at 0h, 8h, 16h, 24h, 32h and 40h time points using ViewLux plate reader during compound treatment.
(In general: qHTS replaces the single test concentration by a dilution series.)
Turning to `Clc1ccc(C(c2ccccc2Cl)C(Cl)(Cl)Cl)cc1` (stereo not given), the Potency was 49.3 µM (active) and the max response was -21.7%.
Turning to `CCCCCCCCCCCCCN1CC(C)OC(C)C1` (stereo not given), the max response is -1.65%.
As for `[CH3][Hg][Cl]`, the Potency was 3.88 µM (active).
With `COCC(=O)N(c1c(C)cccc1C)[C@H](C)C(=O)OC`, the max response is -0.139%.
On to `CC1(c2ccc(Oc3ccccc3)cc2)OC(=O)N(Nc2ccccc2)C1=O` (stereo not given), for which the Potency was 49.3 µM (active).
`Cc1ccc(OP(=O)(Oc2ccccc2)Oc2ccccc2)cc1`: the max response is -19.8%.
For the molecule `NC(=O)CCl`, the max response was 11.6%.
On to `CCCCCCCCCCCCBr`, for which the max response is -12.1%.
`Clc1ccc(C(c2ccc(Cl)cc2)C(Cl)(Cl)Cl)cc1`: the Potency was 39.2 µM (active).
`CC(C)C(=O)Cl`: the max response was 0.629%.
As to `NNC(=O)c1ccccc1`, the max response is -4.85%.
For `ClC1=C(Cl)C2(Cl)C3C(Cl)C(Cl)CC3C1(Cl)C2(Cl)Cl` (stereo not given), the Potency is 48.8 µM (active).
Consider `BrCC(Br)c1ccccc1` (stereo not given), for which the max response was 1.25%.
Take `CC(C)OC(=S)S`: the max response is 12.1%.
For the molecule `CC(=O)[O-].CC(=O)[O-].[Hg+2]`, the Potency is 1.55 µM (active).
On to `Clc1ccc(CCC(Cn2ccnc2)Sc2c(Cl)cccc2Cl)cc1` (stereo not given), for which the Potency is 8.49 µM (active).
As to `Brc1c(Br)c(Br)c(Oc2c(Br)c(Br)c(Br)c(Br)c2Br)c(Br)c1Br`, the max response was 1.84%.
Regarding `CN(C)C(=S)S`, the Potency is 11.2 µM (active) and 1.73 µM (active) and 9.77 µM (active).
`O=[N+]([O-])c1ccc(Oc2ccc(C(F)(F)F)cc2[N+](=O)[O-])cc1`: the Potency is 17.4 µM (active).
Take `CC(=O)[O-].[Tl+]`: the Potency is 27.7 µM (active).
On to `Cc1ccc(CCl)cc1`, for which the max response was 2.72%.
Same read-out and setting: to `ClC1=C(Cl)[C@]2(Cl)[C@@H]3[C@@H](Cl)[C@H](Cl)C[C@@H]3[C@@]1(Cl)C2(Cl)Cl` belongs 7.93%.
Turning to `CCCCCCCCCCCCCCCC[N+](C)(C)C`, the Potency was 8.4 µM (active) and 21.9 µM (active) and 9.52 µM (active).
With `CN(CCCC(=O)c1cccnc1)N=O`, the max response is 13.5%.
For `COc1cc(N)c(Cl)cc1C(=O)NC1CN2CCC1CC2` (stereo not given), the max response is -15.3%.
As for `O=C(CCl)C(Cl)Cl`, the Potency was 17.5 µM (active).
`COc1ccc(OC)c(CC(C)N)c1` (stereo not given): the max response was -2.46%.
`CCOP(=O)(NC(C)C)Oc1ccc(SC)c(C)c1` (stereo not given): the Potency was 13.8 µM (active).
For `BrC(Br)Br`, the max response was 17.3%.
For the molecule `COc1cc(C=O)cc2c1[C@H](COC(N)=O)[C@]1(OC(C)=O)ON2C[C@H]2[C@@H]1N2C(C)=O`, the Potency was 0.0309 µM (active).
Regarding `Cc1cccc(OP(=O)(Oc2cccc(C)c2)Oc2cccc(C)c2)c1`, the max response is 5.97%.
Regarding `Oc1ccc2ccc3cccc4ccc1c2c34`, the Potency is 13.8 µM (active).
Consider `S=C=Nc1cccc2ccccc12`, for which the max response was 2.28%.
Consider `CCCCCCCCc1ccc(O)cc1`, for which the Potency is 17 µM (active).
As to `CC(C)(C)c1ccc(CSc2cnn(C(C)(C)C)c(=O)c2Cl)cc1`, the Potency was 0.0069 µM (active).
`CCCCCCCCCC[N+](C)(C)CCCCCCCCCC`: the Potency is 0.977 µM (active).
With `SCc1ccco1`, the max response is -11.9%.
`CC(C)(C)C(O)/C(=C\c1ccc(Cl)cc1Cl)n1cncn1` (stereo not given): the Potency was 26.5 µM (active).
Consider `N#CCCC(Br)(C#N)CBr` (stereo not given), for which the Potency is 21.9 µM (active).
